# Rows were chosen to be rich in hits. Some 1.9% of all compounds tested hit in one or more screens of this group.
# BJeLR viability = kills HRASV12-expressing BJeLR cells; BJeLR (HRASV12) viability, CellTiter-Glo ATP luminescence, 48 h; actives 0.17% (n = 300,000); inhibition, % (no concentration beside the values); in the data active = inhibition above about 50%
# PriA SSB inh = inhibitors of Klebsiella pneumoniae PriA binding to SSB C-terminal tail; AlphaScreen SSBct-PriA binding, biotinylated peptide; inhibition, % at 33 µM; actives 0.6% (n = 430,000); AID 1272365; in the data active = inhibition mostly above about 37%, no sharp cut-off; inactive = mostly below about 20%;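 note: plate controls were negative control peptide for no effect and reference peptide for full effect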
# PrPC surface inh = cell surface PrPC inhibition, primary TR-FRET screen; inhibition, % at 13.8 µM; TR-FRET read-out; P04156; actives 0.43% (n = 370,000); in the data active = inhibition above about 24%; note: 0% = median of the test wells and 100% = reference compound wells
# PrP 5UTR inh = inhibition of PrP 5' UTR reporter expression; actives 0.35% (n = 340,000); cell-based PrP 5' UTR mRNA reporter, plate reader; inhibition, % (test concentration not listed); in the data active = inhibition above about 52%; note: 0 = median of the neutral control wells
# RecA intein inh = blocks M. tuberculosis RecA intein splicing | actives 0.75% (n = 290,000) | P9WHJ3 | AID 2221 | cell-free RecA intein splicing, fluorescence | inhibition, % (concentration not given with the values); in the data active = inhibition above about 30%;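 note: 0% = vehicle wells and 100% = reference inhibitor control wells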
# Target sequence (P9WHJ3 whole entry, looked up): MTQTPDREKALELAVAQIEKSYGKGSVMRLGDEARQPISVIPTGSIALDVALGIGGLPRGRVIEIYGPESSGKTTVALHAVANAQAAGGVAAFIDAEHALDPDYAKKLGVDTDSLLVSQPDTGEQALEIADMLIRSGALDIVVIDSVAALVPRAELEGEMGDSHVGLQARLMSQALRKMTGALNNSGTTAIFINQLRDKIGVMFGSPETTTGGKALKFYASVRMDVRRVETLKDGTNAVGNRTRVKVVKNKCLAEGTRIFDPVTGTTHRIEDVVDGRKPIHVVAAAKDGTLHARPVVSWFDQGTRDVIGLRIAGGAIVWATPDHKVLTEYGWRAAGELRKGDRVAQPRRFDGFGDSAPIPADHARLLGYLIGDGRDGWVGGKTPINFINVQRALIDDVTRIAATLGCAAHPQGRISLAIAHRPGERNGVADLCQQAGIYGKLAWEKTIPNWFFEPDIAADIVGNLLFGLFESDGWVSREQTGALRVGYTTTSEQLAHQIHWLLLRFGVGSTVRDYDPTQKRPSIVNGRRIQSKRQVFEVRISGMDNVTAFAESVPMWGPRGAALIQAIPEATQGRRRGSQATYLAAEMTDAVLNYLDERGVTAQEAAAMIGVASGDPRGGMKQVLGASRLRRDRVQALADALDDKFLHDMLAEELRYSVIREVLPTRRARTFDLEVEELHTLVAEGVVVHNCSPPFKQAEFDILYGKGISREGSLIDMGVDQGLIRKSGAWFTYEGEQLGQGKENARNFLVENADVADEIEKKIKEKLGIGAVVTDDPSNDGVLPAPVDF
# PfHsp40 yeast = restores yeast growth despite PfHsp40 toxicity. S. cerevisiae expressing PfHsp40, growth rescue, ATP luminescence. growth rescue, % at 12.5 µM. actives 0.68% (n = 340,000). AID 504582; in the data active = growth rescue above about 28%, passing the limit was not always enough;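 note: yeast W303a lacking pdr1 and pdr3 grown in galactose medium; growth measured after three days at 30 °C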
# Numbers without * were called inactive; i = inactive; · = not tested or not shown.
SMILES,BJeLR viability,PriA SSB inh,PrPC surface inh,PrP 5UTR inh,RecA intein inh,PfHsp40 yeast
COc1cc2c(cc1O)C[C@H]1NCCc3cc4c(c-2c31)OCO4,19.9,3.5,-3.6,-14.6,0.9,-1.5
COc1ccccc1C1C([N+](=O)[O-])=CC([N+](=O)[O-])=CN1C (stereo not drawn),0.9,6.6,-2.0,-18.0,1.6,0.2
Cc1ccc(C)c(NC(=S)NNC(=O)c2csc3c2CCC(C)C3)c1 (stereo not drawn),-5.3,12.7,-6.3,·,11.7,62.2*
Cc1ccc(-c2nc3ccccc3c(=O)n2-c2ccncc2)cc1,15.4,-10.0,0.4,-6.2,-4.2,1.4
O=[N+]([O-])c1ccc(N2CCCCC2)cc1[N+](=O)[O-],·,73.3*,·,·,·,·
COC(=O)CSc1nc2sc3c(c2c(=O)n1-c1ccc(OC)cc1)CCN(C)C3,13.4,-0.9,-8.3,-9.9,-1.8,0.1
O=C1c2ccccc2-c2onc3ccc(NCc4ccco4)c1c23,17.3,78.2*,·,-10.5,17.4,2.0
COC(=O)c1sccc1NC(=O)CS(=O)(=O)c1cccs1,·,-1.0,·,·,·,·
O=C(NN=Cc1ccccc1O)C1CC(=O)N(c2ccc(Cl)cc2)C1 (stereo not drawn),·,-16.4,·,·,·,·
O=C1C=C(c2ccccc2)C[C@H](c2cccs2)[C@H]1n1nnc([N+](=O)[O-])n1,62.2*,19.3,6.8,-55.0,1.1,-0.3
CCc1cccc2sc(NC(=O)c3ccc(OC)cc3OC)nc12,·,-15.0,·,·,·,·
O=C(NCC1CCN(c2ccccn2)CC1)c1cc(Cl)cc(Cl)c1,·,-16.0,·,·,·,·
CC(C)=CCCC(C)(O[C@@H]1O[C@H](CO[C@@H]2O[C@H](CO)[C@@H](O)[C@H](O)[C@H]2O)[C@@H](O)[C@H](O)[C@H]1O)C1CC[C@]2(C)C1C(=O)CC1[C@@]3(C)CC[C@H](O[C@H]4O[C@@H](CO)[C@H](O)[C@@H](O)[C@@H]4O)C(C)(C)C3CC[C@]12C (stereo partly drawn),·,-14.0,·,·,·,·
Cc1cc(C)c(S(=O)(=O)N2CCOC2CNC(=O)C(=O)NCCCn2ccnc2)c(C)c1 (stereo not drawn),7.2,49.8*,-5.7,-10.0,-0.8,-0.5
CCOC(=O)/C(=C\c1cccnc1)C(=O)c1cc(C(C)=O)c(Nc2ccccc2)s1,52.5*,-2.7,·,-21.0,20.5,-0.2
O=C1CCCN1Cc1cn(C2CN(S(=O)(=O)c3ccc4c(c3)CCO4)C2)nn1,·,-6.0,·,·,·,·
NS(=O)(=O)c1ccc(CNC(=O)c2ncc(-c3ccc(F)cc3)o2)cc1,·,4.0,·,·,·,·
CNc1cc(N2CCCCCC2)ccc1[N+](=O)[O-],-12.3,27.2,-20.8,-123.8,8.0,3.7
CCOc1ccc2nc(NC(=S)N(C)C)sc2c1,0.9,2.1,0.2,-39.7,-1.5,122.3*
COc1ccc(C=NNc2cc(N3CCCC3)nc(N3CCCC3)n2)cc1,·,48.8*,·,·,·,·
CCOC(=O)CSc1nc(-c2ccccn2)ncc1OC,-8.9,83.1*,-6.4,-18.5,1.0,-0.6
CCCCOc1ccc(C(=O)NNC(=S)NC(=O)CC)cc1,7.0,-1.1,·,27.7,13.9,61.3*
O=C(Cc1cccs1)Nc1cnn([C@H]2CCOC2)c1,·,-12.0,·,·,·,·
CCNC(=S)NNC(=O)c1csc2c1CCCC2,-5.1,-18.0,·,-15.3,0.0,-0.9
COc1cc(C(=O)NCC(c2cccs2)N2CCOCC2)cc(Br)c1OCc1ccccc1 (stereo not drawn),·,-9.7,3.5,0.6,·,132.5*
SMILES,BJeLR viability,PriA SSB inh,PrPC surface inh,PrP 5UTR inh,RecA intein inh,PfHsp40 yeast
COc1cccc(OC)c1C(=O)OCC(=O)Nc1cccnc1Cl,-2.1,-2.2,10.5,-1.3,1.2,57.6*
O=C(NCc1cccnc1)/C(=C/c1ccc(-c2cccc(Cl)c2)o1)S(=O)(=O)c1ccccc1,6.9,-4.0,-0.1,2.5,26.0,-0.9
O=C(Nc1ccc(F)c(Cl)c1)Nc1c[nH]c2ccccc12,·,54.0*,·,·,·,·
COc1ccc(C(=O)Nc2ccc(S(=O)(=O)N3CCCCC3)cc2)cc1OC,10.7,12.1,2.3,-11.7,4.8,0.5
O=S(=O)(c1ccc(Cl)cc1)N1CCN(Cc2ccc(O)c3ncccc23)CC1,-1.2,15.0,1.8,22.8,-0.4,101.9*
O=C(Nc1cccc(-c2ccc(N3CCOCC3)nn2)c1)C(F)(F)F,·,5.0,·,·,·,·
Cn1cccc1-c1cc(C(=O)NN=Cc2cc(Br)ccc2O)[nH]n1,·,1.4,·,·,·,·
CC(C)c1ccc(/C=C(\C#N)C(=O)Nc2cccc(Br)c2)cc1,·,16.0,·,·,·,·
S=C(Nc1ccccc1)c1ccccn1,-6.1,72.0*,-0.1,-81.6,0.9,-0.7
CCOC(=O)c1c(NC(=O)/C=C/C(=O)O)sc(C)c1-c1ccc(C(C)(C)C)cc1,4.1,7.4,23.6,-19.9,·,-0.3
COc1ccc(C(C)NC(=O)CCc2ccccc2)cc1 (stereo not drawn),0.2,-6.0,8.0,-45.6,-1.9,-1.9
CN1c2ccccc2C(C)(C)C12CC(CCl)=NO2 (stereo not drawn),1.3,-4.0,·,-17.6,11.3,-0.2
COc1ccc(NC(=O)Cn2cccc(-c3nc(-c4ccc(Cl)cc4)no3)c2=O)cc1OC,·,-4.0,·,·,·,·
Cc1c(Cl)cccc1NC(=S)/C(=C(\[O-])c1ccc(Cl)s1)[n+]1ccccc1,4.9,9.5,4.9,-4.4,37.2*,-1.1
COc1cc(N2CCCC2)ccc1[N+](=O)[O-],-13.1,0.9,-18.3,-17.2,4.8,-0.7
Cc1nn(C(=O)C2CCCN2S(=O)(=O)c2ccc(F)cc2)c(C)c1Sc1ccccc1 (stereo not drawn),·,-6.0,·,·,·,·
O=C(c1cnc2ccccn2c1=O)N1CCCc2ccccc21,-4.1,-0.1,-6.5,-15.3,·,1.4
O=C(CC(=O)c1c(F)cccc1Cl)c1ccccc1O,3.6,-8.0,-8.9,·,2.0,112.1*
O=[N+]([O-])c1cccc(-c2cc(-c3cc(Br)ccc3O)[nH]n2)c1,0.0,-1.2,-24.2,-22.6,1.3,285.3*
COC(=O)c1cc(OC)c(OC)cc1NC(=O)[C@@H](c1ccccc1)N1CCOCC1,·,-12.0,·,·,·,·
NC(=O)CC(NC(=O)Cc1cccc2ccccc12)c1ccc(NCc2ccccc2)c([N+](=O)[O-])c1 (stereo not drawn),-3.1,7.0,-11.7,-25.4,0.6,0.4
CCc1c(C)nc2ccc(Br)cc2c1SCCC#N,-1.5,-12.6,47.1*,-17.2,2.4,0.7
OC[C@@H]1CN(Cc2ccc(-c3ccccc3)cc2)C[C@H](n2cnc3c(NC4CC4)ncnc32)O1,·,·,4.8,·,·,·
Cc1ccc(OCC(=O)NC(=S)Nc2ccc(S(=O)(=O)Nc3cc(C)on3)cc2)c(Br)c1,0.9,-0.9,4.0,-23.9,-4.2,73.4*
Cc1ccc(C(=O)Oc2cccc(-n3cnnn3)c2)cc1,5.1,4.0,-0.6,-24.3,6.2,-1.4
CCc1ccc(NC(=O)Nc2c[nH]c3ccccc23)cc1,·,38.0*,·,·,·,·
O=C(CCc1ccc(-c2ccccc2)o1)Nc1ccccc1[N+](=O)[O-],·,84.0*,·,·,·,·
COc1cc(-c2ccc3c(=O)c4ccccc4n(C)c3c2)cc(OC)c1OC,-6.9,-56.9,-15.3,-2.6,-22.8,28.3*

# Assay outcomes as filed in PubChem.
